Rows were chosen to be rich in hits. Some 10% of all compounds tested hit in one or more screens of this group.
Insulin prom inh – TRM-6 insulin promoter activity inhibition | hit rate 0.9% among 130,000 | TRM-6 cells (human fetal islet line), insulin promoter-eGFP reporter, imaging; reporter expression induced with tamoxifen | inhibition, % at 2 µM;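 active means inhibition above the mean plus 3 SD, with well images judged a real hit on visual review, cut at about 60% in these data, passing the limit was not always enough; inconclusive means inhibition over the cutoff but images rejected on review; inactive means inhibition not above the cutoff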
Lmaj promast – Leishmania major promastigote growth inhibition; Leishmania major promastigotes, resazurin fluorescence viability; inhibition, % at 10 µM; hit rate 9% among 200,000; in the data active means inhibition above about 50%;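 further: promastigotes grown with compound for 44 hours at 28 °C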
ROMK mod – human ROMK K+ channel modulation, primary screen | hit rate 2% among 130,000 | B-score at 10 µM | Tet-inducible ROMK, thallium flux fluorescence; actives lie on both sides | P48048;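 active means signal ratio slope over the read window, or its plate-corrected B-score, at least 3 SD from the plate mean, either direction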;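 further: B-score of the F/F0 ratio slope over 7 to 12 s after thallium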
Target sequence (P48048 whole entry, looked up): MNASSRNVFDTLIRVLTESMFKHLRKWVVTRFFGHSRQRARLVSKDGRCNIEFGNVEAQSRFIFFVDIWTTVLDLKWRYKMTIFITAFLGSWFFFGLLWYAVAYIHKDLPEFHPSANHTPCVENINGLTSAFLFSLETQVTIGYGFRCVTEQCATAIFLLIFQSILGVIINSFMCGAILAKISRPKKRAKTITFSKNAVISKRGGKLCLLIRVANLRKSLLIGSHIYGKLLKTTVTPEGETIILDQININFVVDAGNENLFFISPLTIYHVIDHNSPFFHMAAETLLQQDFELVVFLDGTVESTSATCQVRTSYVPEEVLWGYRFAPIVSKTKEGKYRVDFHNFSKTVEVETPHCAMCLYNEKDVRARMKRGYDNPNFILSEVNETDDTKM
PTEN del growth – PTEN-deleted cell growth suppression. HCT116 PTEN-null viability, CellTiter-Glo, 60 h; hits give low values. viability, % at 10 µM. hit rate 1.2% among 140,000. AID 827;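 active means viability at or below a set limit, 4 SD under the median of all tested compounds, cut at about 3.7% in these data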;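 further: PTEN knockout HCT116 line with beta catenin targeted HCT116 as companion control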
p97 ATPase inh – human p97 ATPase inhibition | P55072 | recombinant p97 ATPase, Kinase-Glo ATP luminescence, 3 h | inhibition, % at 8 µM | hit rate 0.42% among 220,000 | AID 1481; in the data active means inhibition above about 15%;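 further: 0% = DMSO vehicle and 100% = wells lacking enzyme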
HCT116 bCat-KO – beta-catenin-lacking colon tumor cell growth suppression; HCT116 beta-catenin knockout viability, CellTiter-Glo, 60 h; hits give low values; hit rate 1.5% among 140,000; AID 818; viability, % at 10 µM;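 active means viability at or under a set limit, the compound median less 4 SD, cut at about 6% in these data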;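 further: 0% = Hyamine 1622 control at 20 µM and 100% = untreated cell control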
* marks the source's active call; other numbers are inactive results; ? = inconclusive; . = no result given.

SMILES	Insulin prom inh	Lmaj promast	ROMK mod	PTEN del growth	p97 ATPase inh	HCT116 bCat-KO
Cc1cccc(Nc2nc(N)c([N+](=O)[O-])c(N3CCCC(C)C3)n2)c1 (stereo unspecified)	.	20	.	2.8*	2	9
CCCCC(=O)Nc1cc(-c2nc3ncccc3o2)ccc1C	.	99*	-0.33	.	-2	.
CN(C)S(=O)(=O)c1ccc(C(=O)NNc2nc(-c3ccccc3)c3cc(Br)ccc3n2)cc1	6	71*	-0.37	59	1	64
CCCCn1c(/N=C/c2ccccc2NS(=O)(=O)c2ccc(C)cc2)nc2ccccc21	.	77*	.	59	-4	66
CCOc1ccc2nc(SCC(=O)N3CCCCCC3)c(C#N)cc2c1	-30	64*	.	88	-11	95
O=C(C1=C[C@H](c2csc3ccccc23)C[C@H](OCc2ccc(CO)cc2)O1)N1CCN(Cc2ccc3c(c2)OCO3)CC1	.	66*	.	.	6	.
CCCCOC(=O)c1ccc(NC(=O)CSC2=Nc3ccccc3C3CC=NN23)cc1 (stereo unspecified)	.	99*	-0.13	73	4	69
O=C1CC(c2cc([N+](=O)[O-])ccc2Cl)c2c(ccc3ccccc23)N1 (stereo unspecified)	-84	92*	.	68	3	67
CCCCc1nnc(NC(=O)C(C)Sc2nc(O)c(Cc3ccccc3)c(=O)[nH]2)s1 (stereo unspecified)	-21	-5	-0.17	.	-3	.
CN(C)CCCN(C(=O)CCc1ccccc1)c1nc2ccc(Br)cc2s1	-47	61*	-0.082	.	0	.
COc1cc(/C=C2/SC(=O)N(Cc3ccccc3Cl)C2=O)ccc1OCc1ccncc1	17	-1	.	81	6	91
COc1ccc(CNC(=S)NC(C)CCc2ccccc2)cc1 (stereo unspecified)	.	19	-0.26	.	1	.
Cc1ccccc1Nc1cc(C(=O)NCc2ccco2)c2ccccc2n1	-67	76*	1	81	2	88
CCOc1ccccc1CN1CCN(Cc2cc3ccccc3[nH]2)CC1CCO (stereo unspecified)	.	24	-2	.	0	.
CC1=CC(C2CC(=O)N(c3ccc(C)cc3)C2=O)CC2C(=O)N(c3ccc(C)cc3)C(=O)C12 (stereo unspecified)	.	-9	-0.57	.	-5	.
C/C(Cn1nnc([N+](=O)[O-])n1)=N\NC(=O)c1ccccc1	.	84*	-0.8	41	4	30
Cc1cc(C)n(-c2nc3ccccc3nc2N2CCN(S(=O)(=O)c3ccc4ccccc4c3)CC2)n1	-3	54*	-1.4	72	-1	68
Cc1ccc(C)c(OCCCCn2ccnc2)c1	-23	99*	-0.062	88	-4	86
CCCC(=O)N1CCN(c2ccc(NC(=O)c3ccc(Br)o3)cc2)CC1	-3	-3	.	110	-3	92
Cc1ccccc1-c1cc(C(=O)Nc2nc3c(s2)CCCC3)c2ccccc2n1	.	65*	1.2	88	2	83
O=[N+]([O-])c1ccc2nc(/C=C/c3ccc(Cl)cc3)[nH]c2c1	30	16	.	2.8*	1	2.1*
CCCCN=Cc1c(C)[nH]n(-c2ccccc2)c1=S	-312	-5	-1.9	.	1	.
COc1ccc(-c2csc(N(C)C(=O)c3cccs3)n2)cc1	.	-10	-0.24	.	4	.
CN1Cc2cc(C(=O)c3ccccc3O)cnc2NC1=O	38	5	.	94	4	99
COCCNC(=O)C(c1cccs1)N(C(=O)Cn1nnc2ccccc21)c1ccccc1 (stereo unspecified)	-39	-3	.	99	3	98
SMILES	Insulin prom inh	Lmaj promast	ROMK mod	PTEN del growth	p97 ATPase inh	HCT116 bCat-KO
COc1ccc(N2CCN(C(=O)CCn3nnc4ccccc43)CC2)cc1	18	89*	-0.31	94	0	97
Cn1cc(Br)c(NS(=O)(=O)c2ccc(Cl)s2)n1	.	.	.	.	10	.
CC(C)CNC(=O)CN(C)S(=O)(=O)c1ccc(F)cc1	8	-4	-0.48	105	-3	97
O=C(Cc1ccc([N+](=O)[O-])cc1)N1N=C(c2ccncc2)CC1(O)C(F)(F)F (stereo unspecified)	.	39	0.67	.	4	.
Nc1c(-c2ccccc2)c(CSc2nc3ccccc3[nH]2)nn1-c1cccc(Cl)c1	-55	98*	-2	11	1	16
CC1(C)CC(NCc2ccccc2)CCO1 (stereo unspecified)	0	-9	0.18	.	4	.
Fc1ccc(NC(=S)Nc2ccc(Cl)cc2)cc1	.	63*	-0.11	.	4	.
O=C(Nc1ccc(F)cc1)c1ccccc1S(=O)(=O)c1ccccc1[N+](=O)[O-]	24	58*	0.011	93	-5	95
Cc1cc([N+](=O)[O-])nn1CCCC(=O)Nc1sc2c(c1C(N)=O)CCC(C)C2 (stereo unspecified)	-24	69*	.	93	2	94
COCCCNCC1C(Oc2ccc(Cl)cc2)C(=O)N1c1ccccc1C (stereo unspecified)	-26	84*	-1.3	77	-6	83
CCCN(CCC)CC(O)Cn1cc(/C=C/C(=O)c2cccs2)c2ccccc21 (stereo unspecified)	-33	64*	.	1.3*	0	1.2*
Cc1ccc(C(=O)OCC(=O)Nc2ccccc2Sc2ccccc2)cc1C	35	62*	-0.76	81	-2	87
O=C(CN1CCCCC1)N=Nc1c(O)[nH]c2ccccc12	.	8	.	.	4	.
N#C/C(=C\c1ccccc1[N+](=O)[O-])C(=O)NC1CCCCC1	50	100*	.	.	10	.
COC(=O)c1nc(-c2ccccc2)oc1N1CCOCC1	.	-6	0.47	.	-5	.
O=c1/c(=C\c2cccnc2)sc2nc3ccccc3n12	21	2	.	100	1	95
CCN(CC)c1ccc(/C=N/NC(=O)OC(C)(C)C)cc1	.	.	.	.	-1	.
CCCCC(CC)CNC(=O)c1cccs1 (stereo unspecified)	6	9	-0.16	93	-2	89
Cc1nc2cc(N3CCN(C)CC3)c(NC(=O)Cc3ccccc3)cc2c(=O)n1Cc1ccccc1	-67	89*	.	77	-5	83
COc1ccc(N(CC(=O)N/N=C/c2ccco2)S(=O)(=O)c2ccccc2)cc1	14	-5	.	109	-1	96
O=C(/C=C/c1ccnc2ccccc12)c1cccs1	.	100*	-0.72	.	2	.
COc1cc2nc(SCC(=O)NC3CC3)n(CCC3=CCCCC3)c(=O)c2cc1OC	56	-4	0.18	.	1	.
FC(F)(F)c1nnc2ccc(-n3ccnc3)nn12	.	-7	.	97	-1	92
O=C(NCCNCc1ccc(F)cc1)c1ccco1	-15	54*	-0.56	87	-4	91
Cc1ccc2nc(N/C(=N/S(=O)(=O)c3cccs3)c3ccccc3Cl)sc2c1	.	-4	-1.1	.	1	.
O=C(Nc1nc2ccccc2n1CCOc1ccc(Cl)cc1)c1ccco1	.	90*	.	6	0	5.4*
O=C(c1cc2sccc2n1Cc1ccccc1)N1CCN(c2nc3ccccc3s2)CC1	0	12	.	16	1	15
CCCCC1(Cc2cccc([N+](=O)[O-])c2)C(=O)N(c2ccccc2)N(c2ccccc2)C1=O	39	58*	.	12	-2	14
Cc1ccc2nc(N(CCCN(C)C)C(=O)c3sc4ccccc4c3Cl)sc2c1	39	56*	.	82	6	80
Cc1ccc2nc(-c3ccc(NC(=S)NC4CC(C)(C)NC(C)(C)C4)cc3)sc2c1	.	98*	-0.047	.	7	.

Source: PubChem BioAssay (several laboratories)
